PubChem BioAssay AID2283172 (EPA ToxCast)
Calls of active or inactive are those of the source. How the source made its calls: active means hit-call score of the fitted dose curve at least 0.9, where 1 is the maximum; inactive means score below 0.9.

Target: human LYN Proto-Oncogene, Src family Tyrosine Kinase (LynB), LYN (gene 4067) (UniProt P07948)
Test: NVS_ENZ_hLynB: NovaScreen (NVS) Enzymatic Assay for human LYN Proto-Oncogene, Src family Tyrosine Kinase (LynB)
Protocol: NVS_ENZ_hLynB is a biochemical, single-readout assay that uses extracted gene-proteins in a cell-free assay. Measurements were taken 1 hour after chemical dosing in a 384-well plate.NVS_ENZ_hLynB is one of one assay component(s) measured or calculated from the NVS_ENZ_hLynB assay. It is designed to make measurements of enzyme activity, a form of enzyme reporter, as detected with fluorescence intensity signals by Fluorescence and electrophoretic mobility shift technology.Data from the assay component NVS_ENZ_hLynB was analyzed into 1 assay endpoint. This assay endpoint, NVS_ENZ_hLynB, was analyzed in the positive analysis fitting direction relative to DMSO as the negative control and baseline of activity. Using a type of enzyme reporter, loss-of-signal activity can be used to understand changes in the enzymatic activity as they relate to the gene LYN. Furthermore, this assay endpoint can be referred to as a primary readout, because this assay has produced multiple assay endpoints where this one serves a enzymatic activity function. To generalize the intended target to other relatable targets, this assay endpoint is annotated to the kinase intended target family, where the subfamily is non-receptor tyrosine kinase. […]

Chain of human LYN Proto-Oncogene, Src family Tyrosine Kinase (LynB), LYN (gene 4067) (P07948 whole entry, looked up): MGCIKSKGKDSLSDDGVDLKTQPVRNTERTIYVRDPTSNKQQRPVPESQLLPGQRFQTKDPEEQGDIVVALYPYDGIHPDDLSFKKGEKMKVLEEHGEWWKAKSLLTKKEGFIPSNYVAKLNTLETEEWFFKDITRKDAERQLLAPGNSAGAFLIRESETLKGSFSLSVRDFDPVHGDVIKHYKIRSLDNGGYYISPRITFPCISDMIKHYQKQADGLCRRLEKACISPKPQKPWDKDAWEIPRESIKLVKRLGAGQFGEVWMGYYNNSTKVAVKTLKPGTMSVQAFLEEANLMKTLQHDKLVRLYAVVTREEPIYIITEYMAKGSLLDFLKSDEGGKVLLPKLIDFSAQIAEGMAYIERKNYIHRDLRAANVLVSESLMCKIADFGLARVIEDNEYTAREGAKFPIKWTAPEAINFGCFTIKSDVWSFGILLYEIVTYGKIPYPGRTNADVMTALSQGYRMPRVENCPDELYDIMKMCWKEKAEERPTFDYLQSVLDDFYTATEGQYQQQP

SMILES | outcome
CCOCN(C(=O)CCl)c1c(C)cccc1CC | inactive
